# Screening data deposited in PubChem by National Center for Advancing Translational Sciences (NCATS).
# A selection: hits, their analogues and other compounds. The true share with any hit is near 0.41%.
# GAA glycogen = GAA glycogen-cleavage inhibition or activation. Potency, µM (highest dose often 76.4 µM), for inactives: at the top dose activity change, negative = inhibition, most hits filed as inhibitors. recombinant GAA, glycogen substrate, Amplex Red glucose oxidase fluorescence. hit rate 0.38% among 300,000;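 further: potency means the concentration at half of the fitted maximal effect; 0% = full enzyme reaction and -100% = no-enzyme basal signal; the screen sought inhibitors and activators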
#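 Natural-substrate format: glycogen cleavage by 4 nM human enzyme, glucose read by Amplex Red coupling (Ex 573, Em 610 nm). Normalized to enzyme and no-enzyme controls.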
# GLA inh pH 4.5 = inhibitors of human alpha-galactosidase A at pH 4.5; 230,000 tested, under 10 active; AID 1467; P06280; activity change, negative = inhibition, % at 105 µM; purified enzyme, 4-MU-alpha-Gal fluorescence, pH 4.5;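 further: 0% = full activity with enzyme and -100% = basal without enzyme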
# GLA spleen mod = inhibitors or activators of human alpha-galactosidase in spleen homogenate; hit rate 0.008% among 240,000; P06280; human spleen homogenate, 4MU-alpha-Gal fluorescence, 40 min; AID 2107; Potency, µM (titrated, usually from 80 µM), without a hit: at the top dose activity change, negative = inhibition, most hits filed as inhibitors;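 further: potency means the concentration at half of the fitted maximal effect; 0% = enzyme with vehicle and -100% = no enzyme basal signal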
# Target sequence (P06280 32-429 limits assumed): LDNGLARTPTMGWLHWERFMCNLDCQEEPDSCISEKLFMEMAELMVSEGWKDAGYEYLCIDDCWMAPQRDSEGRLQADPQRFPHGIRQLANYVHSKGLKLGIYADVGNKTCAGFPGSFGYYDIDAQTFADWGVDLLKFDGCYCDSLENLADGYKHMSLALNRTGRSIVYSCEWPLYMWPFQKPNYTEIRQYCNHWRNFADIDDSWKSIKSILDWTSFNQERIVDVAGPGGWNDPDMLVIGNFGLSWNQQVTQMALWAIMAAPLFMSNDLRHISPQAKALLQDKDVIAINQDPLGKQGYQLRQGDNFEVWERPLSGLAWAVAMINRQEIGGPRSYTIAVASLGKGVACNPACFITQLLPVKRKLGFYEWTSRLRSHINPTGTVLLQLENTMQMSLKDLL
#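 Human spleen homogenate (1 ug) as enzyme source, 4-methylumbelliferyl-alpha-D-galactopyranoside 1 mM final, citrate/phosphate pH 5.0 with 0.01% Tween-20. Compounds 40 min at 37C, NaOH/glycine stop; fluorescence Ex 365/Em 440, Hill-fit AC50.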
# N370S GC mod = inhibits or activates N370S mutant glucocerebrosidase; hit rate 0.092% among 330,000; P04062; Potency, µM (titrated, usually from 59.4 µM), for inactives: top-dose activity change, negative = inhibition, hits mostly inhibitors; N370S GC spleen homogenate, 4MU-glucoside fluorescence;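 further: potency means the concentration at half of the fitted maximal effect; 0% = full enzyme activity and -100% = no enzyme basal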
# GAA spleen mod = inhibitors or activators of human alpha-glucosidase in spleen homogenate. human spleen homogenate, 4-MU-alpha-glucoside fluorescence. Potency, µM (top dose mostly 79.9 µM), for inactives: at the highest dose activity change, negative = inhibition, actives largely listed as inhibitors. hit rate 0.006% among 240,000;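 further: potency means the concentration at half of the fitted maximal effect; 0% = enzyme with vehicle and -100% = no enzyme basal signal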
#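 Enzyme source: human spleen homogenate, 1 ug/well. Buffer 50 mM citric acid/K phosphate pH 5.0, 0.01% Tween-20. 4-MU-alpha-glucoside 1 mM; 37 C x 40 min; NaOH/glycine stop; fluorescence.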
# GAA inhib = blocks human lysosomal alpha-glucosidase; purified human GAA, 4-MU-alpha-glucoside fluorescence; AID 1466; Potency, µM (titrated, usually from 76.9 µM), without a hit: top-dose activity change, negative = inhibition, actives largely listed as inhibitors; hit rate 0.005% among 200,000;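 further: potency means the concentration at half of the fitted maximal effect; plate controls were uninhibited enzyme wells for no effect and no-enzyme background for full effect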
#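 Endpoint fluorogenic read: 20 min room-temperature reaction of 4 nM human alpha-glucosidase with 400 uM 4-methylumbelliferyl-alpha-D-pyranoside, pH 5.0, quenched with 1M NaOH/1M glycine pH 10. AC50 from Hill modeling.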
# Starred values were filed as active, the others as inactive; u = inconclusive; x = no result given; [ ] = another dose, or the depositor's remark. The call rests on the fitted dose curve; in most records, active means well fitted curve in the direction sought with a large enough effect; inconclusive means small, poorly fitted or top-dose-only effect, or another doubt; inactive means no such curve, though single readings can be large; an effect the other way counts as inactive or inconclusive.
SMILES,GAA glycogen,GLA inh pH 4.5,GLA spleen mod,N370S GC mod,GAA spleen mod,GAA inhib
COc1ccc(-c2cc(Nc3ccccc3NC(=O)C(F)(F)F)n(CCC#N)n2)cc1,35µM*,0,4%,11%,-3%,-1%
C[C@H](C(=O)O)c1ccc2cc(O)ccc2c1,x,x,14%,-1%,8%,x
CC#CCN1c2ccccc2[C@]23C[C@@H](C(=O)OC)N(S(=O)(=O)CCCC)C2=NC(C(=O)OC)=C(C(=O)OC)[C@H]13,x,-4,11%[17.5 µM],8%[12.8 µM],6%[17.4 µM],x
CC/C(=C\C(=O)c1ccncc1)Nc1ccc(O)cc1,45µM*,-14,9%,3%[2.35 µM],-8%,-8%
C=C1CC[C@H](O)C/C1=C/C=C1\CCC[C@]2(C)C([C@H](C)CC[C@@H](O)C(C)(C)O)CC[C@@H]12 (stereo partly specified),x,x,0%,-2%,-2%,x
Cc1[nH]n(-c2cccc3ccccc23)c(=O)c1/C=N/c1sc2c(c1C#N)CCC2,20µM*,-7,9%,-3%,4%,-15%
CCOC(=O)C1CCN(S(=O)(=O)c2ccc3c(c2)CC(=O)N3)CC1,14µM*,x,x,-5%,x,x
O=C(/C=C/c1ccc(O)c(O)c1)OC1C(O)CC(OC(=O)/C=C/c2ccc(O)c(O)c2)(C(=O)O)CC1O (stereo unspecified),1.8µM*,-14,-12%,-21%,-2%,-10%
C/C=C1\C(=O)C[C@H]2[C@@H]3CCC4=CC(=O)CC[C@]4(C)[C@H]3CC[C@]12C,x,x,11%,-8%,7%,x
COc1cc(-c2cn[nH]c2N)cc(OC)c1OC,11µM*,-6,7%,-12%,u,u
O=C(CN1C(=O)c2ccccc2S1(=O)=O)c1ccc(F)c(F)c1,x,x,x,-2%,x,x
O=C1c2cc(O)cc(O)c2OC[C@@H]1c1ccc(O)c(O)c1,x,x,12%,5%,6%,x
O=C1CC2(CCCC2)CC(=O)N1CCCCNCC1COc2ccccc2O1 (stereo unspecified),x,x,-4%,-17%,-1%,x
COc1cccc(O)c1O,x,1,-17%,7%,2%,x
Cc1nc(C(=O)N2CCc3c([nH]c4ccccc34)C2c2ccccn2)cs1 (stereo unspecified),16µM*,2,-4%,u,-8%,u
Cc1ccc(C2C3=C(CC(C)(C)CC3=O)N=C3c4ccccc4C(=O)C32)cc1 (stereo unspecified),-22%,-14,1%,16µM*,-16%,-2%
CCN(CC)S(=O)(=O)c1cc([N+](=O)[O-])ccc1NNC(=O)Nc1ccccc1OC,22µM*,-4,-1%,2%,-3%,6%
C=CCn1c2ccccc2c2nnc(SCC(=O)NC(C(=O)OC)C(C)C)nc21 (stereo unspecified),3%,4,40µM*,9%,-17%,-3%
Cc1ccc(S(=O)(=O)N(C)CCCC(=O)Nc2ccc(F)cc2)cc1,1%,-9,9%,8%,3%,-5%
C=CC1=C2C=C(C3CC3)N(CCN3CCOCC3)C=C2C(=O)C(C)(OC(=O)c2ccco2)C1=O (stereo unspecified),x,3,6%[17.5 µM],-14%[12.8 µM],9%[17.4 µM],x
O=C(CCC(=O)N1CCN(c2ccc(O)cc2)CC1)c1cccs1,11µM*,8,4%,-6%,0%,x
COc1ccc(C2c3sc(=O)[nH]c3SCC2C(N)=O)cc1 (stereo unspecified),u,-3,5%,-3%,8%,x
CCN1CCN(c2nc(-c3cccs3)nc3ccccc23)CC1,9%,5,2%,9%,-3%,0%
CC(=O)N=c1sc2ccccc2n1C,6%,-6,1%,6%,1%,-10%
COc1ccc(NCc2ccc([N+](=O)[O-])s2)c(OC)c1,9.9µM*,0,-4%,-12%,3%,-5%
Cc1ccc(CNc2ccc3c(c2)OCO3)cc1,-27%,0,-4%,-5%,7%,5%
CC(O)c1cccc2cc(C(O)CNC(C)(C)C)oc12 (stereo unspecified),x,x,8%,-5%,3%,x
CCCCCCCC/C=C\CCCCCCCCCCCC(=O)O,x,x,4%,-5%,-6%,x
